The whole screen tested about 4,800 compounds, of which about 420 (8.8%) showed an effect of 50% or more. For the sample, strong results were picked, then their nearest neighbours and some compounds at random.
system: Plasmodium falciparum; test: Confirmatory screen in NF54 nanoGlo assay, in single point, at 2uM, 72h; type: functional, Erythrocyte; conditions: timepoint 72 hour

Compound	% Inhibition
CCc1ccc(NC(=O)[C@H]2CCCN(c3nc4cccnc4n(Cc4ccccc4)c3=O)C2)cc1	-6%
CCN(CC)CCCNC(=O)[C@H]1CCCN(c2nc3ccccc3n(Cc3ccccc3)c2=O)C1	0%
COCCNc1nc(-c2ccccc2OC)c2c(N)n(-c3ccc(F)cc3)nc2n1	-6%
O=C(c1sc2ccccc2c1Cl)n1nnc2ccccc21	-8%
CC1CCCC(C)N1C(=O)CN(C)c1cccc2cccnc12 (stereo not given)	-7%
O=C(Cn1nnc2ccccc21)N(Cc1ccccc1)C1(C(=O)Nc2ccc3c(c2)OCO3)CCCCC1	23%
Fc1ccc(-c2csc(N3CCC[C@H](c4cn[nH]c4)C3)n2)cc1	-1%
CN(Cc1ccc(F)cc1Cl)[C@H]1CCc2nnc(C3CCOCC3)n2CC1	-13%
CN(C)c1c(F)c(F)c2cc3c(C(C)(C)C)nn(C)c3nc2c1F	3%
CC(C)CC(=O)Nc1ccc2c(c1)C(N1CCC(C)CC1)=Nc1ccccc1O2	0%
COc1ccc2oc(-c3ccc(CNC(=O)c4ccccc4)cc3)nc2c1	-5%
COc1ccc(CCN2C(=O)CC[C@H]2c2cn(C)c3ccccc23)cc1OC	-1%
COC(=O)C1=C(C(=O)OC)SC(=C2C(=S)C(C)(C)N(C(=O)c3cccnc3)c3c(C)cc(C)cc32)S1	4%
COC1(C)CC(NC(=O)C(C(C)C)N2CCCS2(=O)=O)C1(C)C (stereo not given)	-9%
CC(C)CN(CC(C)(C)C)C(=O)c1cc[nH]n1	-6%
Cc1ccc(-c2nn[nH]n2)cc1-n1cccn1	-2%
O=c1[nH]nc(-c2ccc3ccccc3c2)c2conc12	18%
Cn1cc(C(C(=O)O[C@@H]2C[C@@H]3CC[C@@]2(C)C3(C)C)c2cn(C)c3ccccc23)c2ccccc21	0%
Cc1ccc(S(=O)(=O)N2CCCC(=O)c3ccccc32)cc1	-3%
CCn1nccc1C(=O)N1CC[C@H](CC(=O)NCc2ccncc2)C1	-6%
COc1cccc(Cn2c(=O)c3sccc3n(CC(=O)Nc3ccc4c(c3)OCO4)c2=O)c1	10%
c1ccc2cc(-c3ccc4ccccc4n3)ccc2c1	-1%
CCCn1c(C)ccc(-c2noc(CCC(=O)NC3CCCC3)n2)c1=O	-6%
CC(=O)Nc1ncc(Br)cc1C	3%
O=S(=O)(c1ccccc1)N1CCN(S(=O)(=O)c2ccc(Cl)cc2)C1	2%

Compound	% Inhibition
CCC(C(=O)Nc1ccc2c(c1)CN(CCc1ccc(OC)c(OC)c1)C(=O)C(C)O2)c1ccccc1 (stereo not given)	94%
Cc1cc(NS(=O)(=O)c2cccs2)n(-c2ccncc2)n1	2%
Cc1csc([C@@H](C#N)C(=O)c2ccncc2)n1	-11%
Cc1c(NC(=O)c2n[nH]cc2Cl)c(=O)n(-c2ccccc2)n1C	-13%
Cc1cnn(Cc2cc(C(=O)N(C)Cc3nc4ccccc4n3C)no2)c1	-6%
O=C(c1cc2ncccn2n1)N1CCc2ccccc2C1	-3%
CCN(CC)c1ncnc(N(C)Cc2ccccc2)c1N	2%
Cn1c2ccc(Br)cc2c2cc(NS(=O)(=O)c3ccccc3)ccc21	4%
CCO[C@@H](C)C(=O)Nc1n[nH]c(Cc2cccc(F)c2)n1	-1%
COc1ccc(NC(=O)Cc2c(C)nn(-c3nc(C)cs3)c2O)c(OC)c1	-7%
CCc1cccc(NC(=O)N2CCN(C3=CC4=NC[C@H](C)N4C=N3)CC2)c1	46%
COc1ccccc1N1CCN(c2nc(Nc3ccc(F)cc3)c3nc[nH]c3n2)CC1	-18%
O=C(Nc1[nH]c(=O)ncc1F)c1cc(F)c(F)cc1Br	95%
COc1cc(C)cc(C)c1S(=O)(=O)N(C)Cc1nnc[nH]1	4%
NC(=O)c1ccc(C(F)(F)F)n(C[C@H](O)c2cc(Cl)ccc2Cl)c1=O	63%
Cc1cc([C@H](Nc2ccccn2)c2cccnc2)c(NC(=O)c2ccccc2)s1	2%
Cc1ccccc1C(=O)N(Cc1cccc(F)c1)c1ccc(CC(=O)NCCN2CCCCC2)cc1	44%
O=C(Nc1cccc2cccnc12)c1ccccn1	80%
O=C1C[C@@H](C(=O)N2CCC3(CCCCC3)C2)CCN1	-3%
Cc1ccc(C(=O)N(Cc2cccc(F)c2)c2ccc(CC(=O)N[C@@H](C)c3ccccc3)cc2)cc1	81%
Cn1nc(C(=O)Nc2nnc[nH]2)ccc1=O	4%
O=C(Nc1ccc2c(c1)c1cc(Br)ccc1n2Cc1ccccc1)c1ccccc1	4%
CC(C)(C)c1ccc(C(=O)N[C@H]2C[C@@H]3CC[C@H]2C3)cc1	8%
CC(C(=O)Nc1ncccn1)N1CCCC1Cn1cccn1 (stereo not given)	-4%
O=C(Cc1ccccc1F)N1CC(n2cnnc2C2CCOCC2)C1	-14%

Compound	% Inhibition
Cc1ccc(N2C(=O)C[C@]3(CC3(c3ccccc3)c3ccccc3)C2=O)cc1	66%
Cc1ccccc1-c1nc2cc(NS(=O)(=O)c3ccccc3)ccc2o1	2%
O=C(O)c1cc2c(cc1C(=O)Nc1ccc(Cl)cc1)=[O+]c1ccccc1-c1ccccc1[O+]=2	-17%
CCCc1noc([C@H](C)OC(=O)c2cc[nH]n2)n1	-7%
CC[C@H](O)CN1CCC(Nc2ncnc3cc(Cl)ccc23)CC1	42%
COc1ccc(-c2nn3c(N4CCN(CC=Cc5ccccc5)CC4)cc(C)nc3c2C)cc1OC	55%
CN(C)Cc1cn(C[C@H]2C[C@@H](NC(=O)Nc3ccc4c(c3)OCCO4)[C@H](O)[C@@H]2O)nn1	0%
Cn1ccc(NC(=O)c2cccc3ccccc23)n1	-8%
CC(C)Cn1cc2c(C(F)(F)F)cc(=O)n(CCC(=O)Nc3cc(F)ccc3F)c2n1	1%
O=C(NC(N1CCCC1=O)(C(F)(F)F)C(F)(F)F)c1ccco1	-1%
COc1ccc(NC(=O)CN2N=C(C(=O)Nc3ccc(F)cc3)CCC2=O)cc1	-7%
O=C(c1cc2c(s1)CCCC2)N1CCC[C@H](c2nnc3ccccn23)C1	-17%
COc1ccc(-c2[nH]ncc2C(=O)NCC2CCCCC2)cc1OC	2%
CCN(CC)c1ccc(C(=O)Nc2ccc3nc(N4CCCC4)cc(C)c3c2)cc1	85%
COc1cc2c(cc1OC)C(Nc1cc(C)ccc1C)=NC(C)(C)C2	-7%
Cc1cccc(OC[C@@H](O)Cn2cnc(C)c(C)c2=O)c1	5%
COc1ccc(-c2cc3n(n2)C[C@@](C)(C(=O)NCc2ccccc2)N(Cc2ccc4c(c2)OCO4)C3=O)cc1	63%
CC(C)N(C(=O)c1cc(O)nc2ccccc12)C1CC1	-2%
CC1CN(S(=O)(=O)CC2CCOC2)c2ccc(F)cc2O1 (stereo not given)	-2%
CCN1C(=O)C[C@H](C(=O)Nc2cnc3ccccc3c2)[C@H]1c1nccn1CC	2%
C[C@H]1CCCN(c2nc3ncn(CC(=O)Nc4ccccc4C(F)(F)F)c(=O)c3s2)C1	-15%
Cc1nsc(N2CCN(CC(C)O)C(C)C2)n1 (stereo not given)	-4%
COc1ccc(Cl)cc1C(=O)N(C1CCOCC1)[C@H]1CCCN(S(C)(=O)=O)C1	-9%
Cc1nn(C)cc1-c1nn(-c2nc(C3CC3)cc(C(F)(F)F)n2)c(-c2cn(C)nc2C)c1C	16%
COc1cc(C(=O)Nc2[nH]c(=O)ncc2F)ccc1Cl	81%

Compound	% Inhibition
Clc1cccc(CNCCCNc2ccncc2)c1Cl	71%
CC(C)c1nc(O)cc(CN2CCCCC2)n1	-8%
CN1CCN(C2(CNc3ccnc4ccccc34)CCCC2)CC1	91%
Cc1cc(NC(=O)Cn2c(=O)n(CC(C)C)c(=O)c3sccc32)no1	-13%
CCc1nn(C)cc1CN(Cc1cccc(O)c1)C1CCC(O)CC1 (stereo not given)	-3%
COC(=O)CN(C(C)C)S(=O)(=O)c1cc(Cl)cc(Cl)c1	3%
CN(Cc1ccccc1)C(=O)C[C@H]1CCN(C(=O)c2cnccn2)C1	-1%
CC(C)CNC(=O)N1CCCC[C@H]1c1noc(COc2ccc(F)cc2)n1	-9%
CC(Oc1ccc2c(c1)C(c1ccccc1)N(Cc1ccccc1F)CC2)C(=O)NC1CC1 (stereo not given)	56%
COc1cccc(CCC(=O)N2CCN3CCC2C3)c1F (stereo not given)	-15%
NC[C@H]1CN(CCc2cccc(Cl)c2)C(=O)O1	-8%
CC(C)C(NC(=O)COc1ccccc1)C(=O)NCC(c1ccccc1Cl)c1c[nH]c2ccccc12 (stereo not given)	69%
C[C@@H](CN)N(C)c1ccnc2cc(Br)cnc12	98%
Cc1nc(-c2ccc(C(F)(F)F)cc2)nc(N2CCN(C(=O)c3cc(C(F)(F)F)cc(C(F)(F)F)c3)CC2)c1C(C)C	-2%
c1ccc(NC(Nc2nnn[nH]2)=C(c2ccccc2)c2ccccc2)cc1	0%
c1ccc2oc(N3CCCCCCC3)nc2c1	-5%
CNCCCNC(=O)c1ccc(Br)cc1C	5%
CC1(C)Oc2cc(S(=O)(=O)NC3CCCCC3)ccc2NC1=O	-14%
CC[n+]1c(/C=C/N(C)c2ccccc2)oc2ccccc21	80%
Cc1c(Cl)c(C(F)(F)F)nn1[C@@H](C)C(=O)NC1CCN(C(C)C)CC1	-4%
CC1([C@@](O)(C#CC[N+]2(C)CCCCC2)c2ccccc2)CCCC1	50%
COc1cccc(-c2nc3n(c2C(=O)NCC(C)C)CCS3(=O)=O)c1	-2%
CCOc1cc(=O)c(C(=O)N2CCC(C(N)=O)CC2)nn1-c1ccc(F)cc1	-6%
Cc1cccc(C)c1NC(=O)c1cc(-c2cccc3ccccc23)[nH]n1	2%
Cc1nc(Cc2nc(O)cs2)sc1C	-20%

Source: ChEMBL document CHEMBL4888484, “Replenishing the malaria drug discovery pipeline: Screening and hit evaluation of the MMV Hit Generation Library 1 (HGL1) against asexual blood stage Plasmodium falciparum ,using a nano luciferase reporter read-out” (2022)
